# Records with an inconclusive call do not appear. Active and inactive are the calls of the source. Calls come from the whole dose curve.
# Biological target: Acetylcholinesterase (Homo sapiens) (UniProt P22303)
# Experiment: Acetylcholinesterase (AChE) small molecule antagonists: enzyme-based qHTS assay (AID 1347397); note: nearly all actives have a fitted effect of over 55% in size
# Conditions: Potency: AChE enzyme activity inhibition; series mostly up to 115 µM; activity change, negative = inhibition: at the top concentration
# In short: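 rhAChE 50 mU/mL (dispensed) + cpd or DMSO, 30 min RT; add DTNB/acetylthiocholine cocktail, 10 min RT; colorimetric thiocholine readout. qHTS, 1536-well format.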
# % is set by controls: 0 for no effect and ±100 for the full control effect.
# Sequence of Acetylcholinesterase (Homo sapiens) (P22303 whole entry, looked up): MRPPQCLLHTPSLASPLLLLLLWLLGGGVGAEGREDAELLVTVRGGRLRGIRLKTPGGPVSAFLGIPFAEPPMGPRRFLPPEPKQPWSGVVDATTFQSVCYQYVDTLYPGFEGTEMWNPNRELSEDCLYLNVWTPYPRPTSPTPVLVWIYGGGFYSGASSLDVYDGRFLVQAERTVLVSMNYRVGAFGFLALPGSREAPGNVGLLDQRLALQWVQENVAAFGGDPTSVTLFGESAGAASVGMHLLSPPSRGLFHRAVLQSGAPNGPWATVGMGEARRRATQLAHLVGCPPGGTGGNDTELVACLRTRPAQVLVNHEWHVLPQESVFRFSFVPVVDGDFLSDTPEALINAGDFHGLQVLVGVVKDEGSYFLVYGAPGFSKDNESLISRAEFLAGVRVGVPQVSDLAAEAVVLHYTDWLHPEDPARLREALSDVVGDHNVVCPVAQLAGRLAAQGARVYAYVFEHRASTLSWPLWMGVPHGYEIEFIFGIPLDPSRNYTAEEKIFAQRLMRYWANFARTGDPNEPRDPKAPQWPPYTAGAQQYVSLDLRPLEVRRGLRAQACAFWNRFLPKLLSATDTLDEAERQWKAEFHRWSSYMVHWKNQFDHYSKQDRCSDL
row,Compound,"activity change, negative = inhibition"
1,CCS(=O)(=O)C(C)(C)S(=O)(=O)CC,0.86% [at 53 µM] (inactive)
2,O=C(O)c1ccc2[nH]cc(CCCCN3CC=C(c4ccccc4)CC3)c2c1,-0.27% [at 53 µM] (inactive)
3,O=[N+]([O-])c1cc(Cl)c(Cl)c(Cl)c1,-1.23% (inactive)
4,CCN(Cc1ccc(Cl)nc1)/C(=C/[N+](=O)[O-])NC,0.135% [at 53 µM] (inactive)
5,C[N+](C)=CCl,-1.03% (inactive)
6,CCC(C)(C)c1cc(-n2nc3ccccc3n2)c(O)c(C(C)(C)CC)c1,0.721% (inactive)
7,OCCSCSCCO,0.791% (inactive)
8,ClCCCN1CCN(c2cccc(Cl)c2)CC1,-0.834% [at 53 µM] (inactive)
9,C=C(C)CN(CC)c1c([N+](=O)[O-])cc(C(F)(F)F)cc1[N+](=O)[O-],-1.41% (inactive)
10,CC(C)[N+](=O)[O-],-0.273% (inactive)
11,Cc1cccc(C#N)c1,0.558% (inactive)
12,COC(=O)c1ccccc1S(=O)(=O)NC(=O)N(C)c1nc(C)nc(OC)n1,-0.321% (inactive)
13,CC(C)(C)C(=O)C(Oc1ccc(Cl)cc1)n1cncn1 (stereo unspecified),-0.263% (inactive)
14,O=NN1CCN(N=O)CC1,-0.545% (inactive)
15,O=C(O)c1cccc(Cl)c1,-0.274% (inactive)
16,O=CNC(N1CCN(C(NC=O)C(Cl)(Cl)Cl)CC1)C(Cl)(Cl)Cl (stereo unspecified),-0.774% (inactive)
17,CCOC(=O)CP(=O)(OCC)OCC,-0.653% (inactive)

row,Compound,"activity change, negative = inhibition"
1,COC(=O)C(C)Oc1ccc(Oc2ccc(Cl)cc2Cl)cc1 (stereo unspecified),-3.02% (inactive)
2,C[C@H]1CCC[C@H](O)CCCCCc2cc(O)cc(O)c2C(=O)O1,-3.13% (inactive)
3,CCCCc1ccc(O)cc1,0.619% (inactive)
4,C[C@@H]1CN(C2CCC(C#N)(c3ccc(F)cc3)CC2)CC[C@]1(C(=O)O)c1ccccc1 (stereo partly specified),1.2% [at 53 µM] (inactive)
5,COc1cc(OC)nc(Oc2cccc(Oc3nc(OC)cc(OC)n3)c2C(=O)O)n1,1.77% (inactive)
6,N#CCNCC#N,-0.263% (inactive)
7,CCNc1nc(NC(C)C)nc(OC)n1,1.55% (inactive)
8,Cc1cnc[nH]1,-2.19% (inactive)
9,COc1cc2c(cc1OC)[C@@]13CCN4CC5=CCO[C@H]6CC(=O)N2[C@H]1[C@H]6[C@H]5C[C@H]43,-0.774% (inactive)
10,CCC1(c2ccccc2)C(=O)NC(=O)NC1=O,0% (inactive)
11,CC(Oc1ccc(Oc2ncc(C(F)(F)F)cc2Cl)cc1)C(=O)O (stereo unspecified),0.645% (inactive)
12,CN(N=O)C(N)=O,0.275% (inactive)
13,NC1=NC(=O)C(c2ccccc2)O1 (stereo unspecified),-0.0011% [at 53 µM] (inactive)
14,OC(Cn1cncn1)(c1ccc(F)cc1)c1ccccc1F (stereo unspecified),0.529% (inactive)
15,ClC(Cl)Br,-0.954% (inactive)
16,CCC#N,-0.273% (inactive)

# Biological target: Acetylcholinesterase (Homo sapiens) (UniProt P22303)
# Experiment: Acetylcholinesterase (AChE) small molecule antagonists: fluorescence cell-based qHTS assay (AID 1347398); note: nearly all actives have a fitted effect of over 50% in size
# Conditions: SH-SY5Y cells; Potency: AChE activity; series mostly up to 115 µM; activity change, negative = inhibition: at the top concentration
# In short: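 Read-out is Thiolite Green fluorescence at Ex/Em = 490/520 nm, formed by reaction with thiocholine released when cellular AChE in SH-SY5Y cells hydrolyzes acetylthiocholine. Compounds were preincubated 30 min at 37 C before substrate.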
row,Compound,"activity change, negative = inhibition"
1,CCS(=O)(=O)C(C)(C)S(=O)(=O)CC,1.11% [at 53.7 µM] (inactive)
2,O=C(O)c1ccc2[nH]cc(CCCCN3CC=C(c4ccccc4)CC3)c2c1,-12.4% [at 53.7 µM] (inactive)
3,O=[N+]([O-])c1cc(Cl)c(Cl)c(Cl)c1,1.88% (inactive)
4,C[N+](C)=CCl,5.28% (inactive)
5,CCC(C)(C)c1cc(-n2nc3ccccc3n2)c(O)c(C(C)(C)CC)c1,-3.19% (inactive)
6,OCCSCSCCO,4.79% (inactive)
7,ClCCCN1CCN(c2cccc(Cl)c2)CC1,6.11% [at 53.7 µM] (inactive)
8,C=C(C)CN(CC)c1c([N+](=O)[O-])cc(C(F)(F)F)cc1[N+](=O)[O-],1.08% (inactive)
9,CC(C)[N+](=O)[O-],9.09% (inactive)
10,Cc1cccc(C#N)c1,-0.965% (inactive)
11,COC(=O)c1ccccc1S(=O)(=O)NC(=O)N(C)c1nc(C)nc(OC)n1,-9.73% (inactive)
12,CC(C)(C)C(=O)C(Oc1ccc(Cl)cc1)n1cncn1 (stereo unspecified),3.8% (inactive)
13,O=NN1CCN(N=O)CC1,0.696% (inactive)
14,O=C(O)c1cccc(Cl)c1,3.03% (inactive)
15,O=CNC(N1CCN(C(NC=O)C(Cl)(Cl)Cl)CC1)C(Cl)(Cl)Cl (stereo unspecified),-2.8% (inactive)
16,Cc1ncc2n1-c1ccc(Cl)cc1C(c1ccccc1F)=NC2,-6.96% [at 53.7 µM] (inactive)
17,CCOC(=O)CP(=O)(OCC)OCC,5.63% (inactive)

row,Compound,"activity change, negative = inhibition"
1,COC(=O)C(C)Oc1ccc(Oc2ccc(Cl)cc2Cl)cc1 (stereo unspecified),-15.8% (inactive)
2,C[C@H]1CCC[C@H](O)CCCCCc2cc(O)cc(O)c2C(=O)O1,-22.3% (inactive)
3,CCCCc1ccc(O)cc1,-3.68% (inactive)
4,C[C@@H]1CN(C2CCC(C#N)(c3ccc(F)cc3)CC2)CC[C@]1(C(=O)O)c1ccccc1 (stereo partly specified),4.22% [at 53.7 µM] (inactive)
5,COc1cc(OC)nc(Oc2cccc(Oc3nc(OC)cc(OC)n3)c2C(=O)O)n1,0.57% (inactive)
6,N#CCNCC#N,4.28% (inactive)
7,CCNc1nc(NC(C)C)nc(OC)n1,0.0961% (inactive)
8,Cc1cnc[nH]1,-1.67% (inactive)
9,COc1cc2c(cc1OC)[C@@]13CCN4CC5=CCO[C@H]6CC(=O)N2[C@H]1[C@H]6[C@H]5C[C@H]43,-6.1% (inactive)
10,CCC1(c2ccccc2)C(=O)NC(=O)NC1=O,-2.8% (inactive)
11,CC(Oc1ccc(Oc2ncc(C(F)(F)F)cc2Cl)cc1)C(=O)O (stereo unspecified),-0.466% (inactive)
12,CN(N=O)C(N)=O,0.807% (inactive)
13,NC1=NC(=O)C(c2ccccc2)O1 (stereo unspecified),4.7% [at 53.7 µM] (inactive)
14,OC(Cn1cncn1)(c1ccc(F)cc1)c1ccccc1F (stereo unspecified),1.25% (inactive)
15,ClC(Cl)Br,7.08% (inactive)
16,CCC#N,2% (inactive)

# Biological target: Acetylcholinesterase (Homo sapiens) (UniProt P22303)
# Experiment: Acetylcholinesterase (AChE) small molecule antagonists: enzyme-based qHTS assay with human liver microsomes (AID 1347399); note: nearly all actives have a fitted effect of over 60% in size
# Conditions: Potency: qHTS inhibition; series mostly up to 115 µM; activity change, negative = inhibition: at the top concentration
# In short: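 Recombinant human AChE (50 mU/mL in the enzyme mix) and human liver microsomes (0.25 mg/mL final) were preincubated with compound and NADPH (0.25 mg/mL final) for 30 min at 37 C. Acetylthiocholine/DTNB was then added; thiocholine was read colorimetrically after 10 min at room temperature.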
row,Compound,"activity change, negative = inhibition"
1,CCS(=O)(=O)C(C)(C)S(=O)(=O)CC,1.4% [at 53 µM] (inactive)
2,O=C(O)c1ccc2[nH]cc(CCCCN3CC=C(c4ccccc4)CC3)c2c1,-2.65% [at 53 µM] (inactive)
3,O=[N+]([O-])c1cc(Cl)c(Cl)c(Cl)c1,-0.618% (inactive)
4,CCN(Cc1ccc(Cl)nc1)/C(=C/[N+](=O)[O-])NC,-0.147% [at 53 µM] (inactive)
5,C[N+](C)=CCl,-0.0255% (inactive)
6,CCC(C)(C)c1cc(-n2nc3ccccc3n2)c(O)c(C(C)(C)CC)c1,-1.65% (inactive)
7,OCCSCSCCO,0.461% (inactive)
8,ClCCCN1CCN(c2cccc(Cl)c2)CC1,0.435% [at 53 µM] (inactive)
9,C=C(C)CN(CC)c1c([N+](=O)[O-])cc(C(F)(F)F)cc1[N+](=O)[O-],-0.146% (inactive)
10,CC(C)[N+](=O)[O-],0.384% (inactive)
11,Cc1cccc(C#N)c1,-2.23% (inactive)
12,COC(=O)c1ccccc1S(=O)(=O)NC(=O)N(C)c1nc(C)nc(OC)n1,-1.62% (inactive)
13,CC(C)(C)C(=O)C(Oc1ccc(Cl)cc1)n1cncn1 (stereo unspecified),-0.583% (inactive)
14,CN1C(=S)CN=C(c2ccccc2)c2cc(Cl)ccc21,-0.281% [at 53 µM] (inactive)
15,O=NN1CCN(N=O)CC1,-0.65% (inactive)
16,O=C(O)c1cccc(Cl)c1,-0.689% (inactive)
17,O=CNC(N1CCN(C(NC=O)C(Cl)(Cl)Cl)CC1)C(Cl)(Cl)Cl (stereo unspecified),0.887% (inactive)
18,Cc1ncc2n1-c1ccc(Cl)cc1C(c1ccccc1F)=NC2,0.396% [at 53 µM] (inactive)

row,Compound,"activity change, negative = inhibition"
1,CCOC(=O)CP(=O)(OCC)OCC,0.535% (inactive)
2,COC(=O)C(c1ccccc1)C1CCCCN1 (stereo unspecified),-3.76% (inactive)
3,COC(=O)C(C)Oc1ccc(Oc2ccc(Cl)cc2Cl)cc1 (stereo unspecified),1.46% (inactive)
4,C[C@H]1CCC[C@H](O)CCCCCc2cc(O)cc(O)c2C(=O)O1,-0.327% (inactive)
5,CCCCc1ccc(O)cc1,0.524% (inactive)
6,C[C@@H]1CN(C2CCC(C#N)(c3ccc(F)cc3)CC2)CC[C@]1(C(=O)O)c1ccccc1 (stereo partly specified),-1.08% [at 53 µM] (inactive)
7,COc1cc(OC)nc(Oc2cccc(Oc3nc(OC)cc(OC)n3)c2C(=O)O)n1,0.458% (inactive)
8,N#CCNCC#N,0.291% (inactive)
9,CCNc1nc(NC(C)C)nc(OC)n1,0.287% (inactive)
10,Cc1cnc[nH]1,0% (inactive)
11,CCC1(c2ccccc2)C(=O)NC(=O)NC1=O,-0.341% (inactive)
12,CC(Oc1ccc(Oc2ncc(C(F)(F)F)cc2Cl)cc1)C(=O)O (stereo unspecified),-3.36% (inactive)
13,CN(N=O)C(N)=O,-4.47% (inactive)
14,NC1=NC(=O)C(c2ccccc2)O1 (stereo unspecified),-1.12% [at 53 µM] (inactive)
15,OC(Cn1cncn1)(c1ccc(F)cc1)c1ccccc1F (stereo unspecified),0% (inactive)
16,ClC(Cl)Br,-3.59% (inactive)
17,CCC#N,0% (inactive)
